Rows were chosen to be rich in hits. Some 2.6% of all compounds tested hit in one or more screens of this group.
Cruzain inh Det = inhibitors of Trypanosoma cruzi cruzain with detergent; 200,000 tested, 0.43% active; Potency, µM, for the others: max response, negative = inhibition, hits mostly inhibitors; purified cruzain, Z-FR-AMC fluorescence, 0.01% Triton; P25779;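 also: plate controls were neutral wells for no effect and buffer without enzyme for full effect; nearly all actives have a fitted effect of over 40% in size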
Target sequence (P25779 123-467 limits assumed): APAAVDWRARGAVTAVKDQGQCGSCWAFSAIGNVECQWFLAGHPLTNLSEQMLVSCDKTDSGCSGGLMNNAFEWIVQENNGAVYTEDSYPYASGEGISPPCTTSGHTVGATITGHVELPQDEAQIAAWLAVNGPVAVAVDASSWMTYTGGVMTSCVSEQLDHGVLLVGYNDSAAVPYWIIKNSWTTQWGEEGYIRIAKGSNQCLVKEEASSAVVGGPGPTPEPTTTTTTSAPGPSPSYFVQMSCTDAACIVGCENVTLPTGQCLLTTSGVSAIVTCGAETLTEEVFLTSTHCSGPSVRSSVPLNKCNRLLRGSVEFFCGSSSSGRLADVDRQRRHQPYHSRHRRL
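Detergent-containing arm of a paired screen for aggregation-based inhibition: 0.01% Triton X-100 present. Cruzain at 1.5 nM cleaved 2 uM Z-FR-AMC at pH 5.5 with 5 mM DTT; AMC fluorescence gain over 60 s measured activity.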
Cruzain noTriton = cruzain (T. cruzi) inhibition without detergent; 200,000 tested, 2.3% active; purified cruzain, Z-FR-AMC fluorescence, no detergent; AID 1476; Potency, µM, without a hit: max response, negative = inhibition, hits mostly inhibitors;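 also: plate controls were enzyme without inhibitor for no effect and buffer without enzyme for full effect; nearly all actives have a fitted effect of over 40% in size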
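Detergent-free condition (0.00005% Triton X-100) in acetate buffer pH 5.5 with DTT. 1.5 nM enzyme and compound were pre-mixed 15 min, then 2 uM Z-FR-AMC substrate added; reaction progress from fluorescence change between first and third reads (60 s).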
An asterisk follows results filed as active; ? = inconclusive; ! = repeats disagree. Calls follow the shape of the dose curve; as a rule, active = well fitted curve in the direction sought with a large enough effect; inconclusive = small, poorly fitted or top-dose-only effect, or another doubt; inactive = no such curve, though single readings can be large; an effect the other way counts as inactive or inconclusive. Potency is read from the fitted curve at half-maximal effect.

SMILES	Cruzain inh Det	Cruzain noTriton
COc1cc(C2CC(=O)Nc3c2c(=O)[nH]c2ncnn32)ccc1O (configuration not stated)	-1%	16%
COC(=O)c1c(NS(=O)(=O)c2ccc3ccccc3c2)sc2c1CCCC2	1%	?
Clc1nnc(N/N=C/c2ccccc2)c2ccccc12	-7%	4%
CCN(CC)S(=O)(=O)c1ccc(Cl)c(NC(=O)COc2ccc(OC)cc2[N+](=O)[O-])c1	-2%	13µM*
COc1cc2c(cc1NC(=O)c1ccncc1)oc1ccccc12	-9%	?
COc1ccc(NC(=O)COC(=O)C(CC(C)C)N2C(=O)C3CC=CCC3C2=O)cc1Cl (configuration not stated)	7.1µM*	10µM*
CCCCc1sc(-c2c(C#N)c(N)nc3c2CCCCC3)cc1[N+](=O)[O-]	-6%	-4%
CCc1ccc(OCC(=O)NNC(=O)CSc2ncnc3sc(C)c(C)c23)cc1	1%	20µM*
CS(=O)(=O)N1CCC2(CC1)CN(c1ncccn1)C2	-3%	16µM*
COc1ccc(C2Nc3ccccc3C(=O)N2Cc2ccco2)cc1CN1C(=O)c2ccccc2C1=O (configuration not stated)	-1%	?
CCOc1ccccc1CNC(=O)CCCn1nc(C)c2sc3ccccc3c2c1=O	-8%	-17%
CSc1nnc2c3cc(C)ccc3n(Cc3ccccc3)c2n1	?	25µM*
CCCOc1ccc(/C=N/Nc2ccccc2[N+](=O)[O-])c(OCCC)c1	-2%	?
CC(C)C[C@@H](CC(=O)N[C@@H](CCC(=O)O)CC(=O)O)NC(=O)[C@@H]1CNCC[C@H]1NC(=O)C[C@H](CCCN)NC(=O)C[C@H](Cc1ccccc1)NC(=O)[C@@H]1CNCC[C@H]1N	3%	16%
Cc1cnc2c(c1SCC(=O)N(C)c1ccccc1)c(=O)n(C)c(=O)n2C	-1%	2%
O=C(N/N=C/c1cc2ccccc2nc1Cl)/C(=C/c1cccs1)NC(=O)c1ccccc1	-7%	25µM*
COc1cc(/C=N/NC(N)=S)cc(Br)c1OCc1ccccc1F	0.56µM*	0.2µM*
COC(=O)c1c(NC(=O)c2c(OC)cccc2OC)sc2c1CCCC2	-3%	6%
Nn1cnc2sc3c(c2c1=O)CCC3	0%	1%
CC1=C(c2ccc(C)c(C)c2)S(=O)(=O)N=C1N1CCC(C(=O)NCCc2ccco2)CC1	-4%	16%
O=C1C(=O)c2ccccc2C(O)=C1Cc1ccccc1	5%	-3%
CCCn1c(=O)c2sccc2n2c(CCCC(=O)Nc3ccc(C)c(F)c3)nnc12	1%	-1%
CCOc1cc(/C=N\Nc2ccc([N+](=O)[O-])cc2)ccc1OCC(=O)Nc1ccc(C)c(C)c1	5%	?
CCOC(=O)CSc1nc2ccc(NC(=O)c3ccccc3F)cc2s1	-11%	-6%
O=C(CN1CCCC(O)C1)N1c2ccccc2Sc2ccc(C(F)(F)F)cc21 (configuration not stated)	3%	-2%
SMILES	Cruzain inh Det	Cruzain noTriton
CCC(SC1=N/C(=C/c2ccccc2)C(=O)N1c1ccccc1)C(=O)Nc1cc(C)on1 (configuration not stated)	-1%	32µM*
C/C(=N\NC(=O)CNC(=O)C(c1ccccc1)c1ccccc1)c1ccc(C(C)(C)C)cc1	1%	?
O=C(Nc1ccc(Oc2ccccc2)cc1)c1ccc(F)c(S(=O)(=O)N2CCN(c3cccc(Cl)c3)CC2)c1	1%	4µM*
COc1ccccc1NC(=O)c1cc2c(n(-c3ccc(C)cc3)c1=O)CC(C)(C)CC2=O	-4%	-3%
Cc1ccc2nc3c(cc(C(=O)NC4CCCC4)c(=N)n3C(C)C)c(=O)n2c1	-14%	17%
CCc1ccc(CNC(=O)C2CCCN(S(=O)(=O)c3ccc4c(ccn4C)c3)C2)cc1 (configuration not stated)	-5%	?
CCS(=O)(=O)Nc1ccc(-c2cn3c(C)csc3n2)cc1	-2%	-19%
COc1ccc(Br)cc1-c1noc(-c2ccccc2F)n1	-4%	-11%
CCCCCSc1nnc2c(n1)[nH]c1c(C)cccc12	-1%	?
O=C(Nc1ccccc1)c1nc2ccccc2s1	-7%	-5%
Cc1ccc(OCCn2cc(/C=C3\C(=O)NN(c4ccccc4)C3=O)c3ccccc32)cc1	-7%	10µM*
O=C(Nc1ccc(-c2nc3ccccc3[nH]2)cc1)c1ccccc1NS(=O)(=O)c1ccc(F)cc1	-8%	16µM*
COc1cc(OC)cc(C(=O)NC(=S)Nc2cc3oc4ccccc4c3cc2OC)c1	-5%	4µM*
CCN(CC)c1ccc(C2C(C(=O)Nc3ccccc3C)=C(C)Nc3ncnn32)cc1 (configuration not stated)	0%	0%
C=Cc1ccc(Cn2c(=O)n(-c3cccc(C)c3)c(=O)c3c2c2cc(C)ccc2n3C)cc1	-18%	25µM*
CCc1ccc(NC(=O)Cc2c(C(=O)O)c(C)cn2C)cc1	2%	-16%
COC(=O)CC[C@@H](C)C1CC[C@H]2[C@H]3CC[C@H]4C[C@@H]5CCC4(C)[C@@]3(O5)[C@@H](Br)[C@@H](Br)[C@@]12C (some centres not stated)	-3%	-14%
CC(C)c1ccc(NC(=O)c2ccc(NC(=O)CCS(=O)(=O)c3cccs3)cc2)cc1	-4%	32µM*

Source: PubChem BioAssay (National Center for Advancing Translational Sciences (NCATS))
